Assay results reported in PubChem BioAssay (Tox21).
Records with an inconclusive call do not appear. Where a call stands in place of a potency, no number is given. Activity calls are given as the source filed them. Calls come from the whole dose curve; as a rule, active = well fitted inhibition curve with a large enough effect in the repeat runs; inconclusive = weak or mixed curves, or effect the other way; inactive = no such curve, though single readings can be large or run the other way.
Potency is the fitted concentration of half-maximal effect.

What follows are compounds tested against Androgen receptor (Homo sapiens) (UniProt P10275) (assay: qHTS assay to identify small molecule antagonists of the androgen receptor (AR) signaling pathway using the MDA cell line (AID 743042; note: nearly all actives have a fitted effect of over 55% in size)). Settings: MDA-kb2 AR-luc, MMTV luciferase, R1881 antagonist, 16 h; series mostly up to 70.3 µM.
Chain of Androgen receptor (Homo sapiens) (P10275 whole entry, looked up): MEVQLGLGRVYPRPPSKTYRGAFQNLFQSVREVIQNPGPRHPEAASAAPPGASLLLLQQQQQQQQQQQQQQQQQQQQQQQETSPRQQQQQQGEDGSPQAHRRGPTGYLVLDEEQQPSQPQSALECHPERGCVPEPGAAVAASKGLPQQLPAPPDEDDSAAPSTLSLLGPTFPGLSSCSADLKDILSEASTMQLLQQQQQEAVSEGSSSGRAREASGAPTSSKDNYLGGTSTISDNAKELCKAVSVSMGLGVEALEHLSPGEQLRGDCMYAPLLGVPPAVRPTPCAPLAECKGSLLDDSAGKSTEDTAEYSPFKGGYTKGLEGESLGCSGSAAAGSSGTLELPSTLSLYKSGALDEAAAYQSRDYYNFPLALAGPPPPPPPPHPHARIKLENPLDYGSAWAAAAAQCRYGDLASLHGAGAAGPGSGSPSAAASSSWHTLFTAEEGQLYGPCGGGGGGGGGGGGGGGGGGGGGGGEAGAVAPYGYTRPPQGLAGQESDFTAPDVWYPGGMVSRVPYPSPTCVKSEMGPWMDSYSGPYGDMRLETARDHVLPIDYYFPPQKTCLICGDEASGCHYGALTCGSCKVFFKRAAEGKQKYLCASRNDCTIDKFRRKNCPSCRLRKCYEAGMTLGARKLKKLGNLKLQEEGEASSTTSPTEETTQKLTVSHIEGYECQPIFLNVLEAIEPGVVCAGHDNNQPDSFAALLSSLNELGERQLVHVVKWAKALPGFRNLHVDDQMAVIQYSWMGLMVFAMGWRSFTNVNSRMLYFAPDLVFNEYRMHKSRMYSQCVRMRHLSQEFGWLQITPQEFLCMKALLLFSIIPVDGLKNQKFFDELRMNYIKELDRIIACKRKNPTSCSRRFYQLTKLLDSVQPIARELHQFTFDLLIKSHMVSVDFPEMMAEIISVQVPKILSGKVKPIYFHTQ
Outline: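 MDA-kb2 breast carcinoma cells carrying MMTV-luciferase (AR/GR responsive) were co-treated with compounds and the agonist R1881 for 16 h at 37C. Inhibition read as ONE-Glo luminescence; CellTiter-Fluor fluorescence measured in parallel for cytotoxicity.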
For O=C(Cn1ccnc1[N+](=O)[O-])NCCO, the Potency was “inactive”. In the case of O=c1cc(-c2ccccc2)oc2cc(O)cc(O)c12, the Potency is reported as “inactive”. In the case of O=C(CCc1ccc(O)cc1)c1c(O)cc(O)cc1O, the Potency is reported as “inactive”. In the case of CCCCC(CC)CN (stereo unspecified), the Potency is reported as “inactive”. CC1=Nc2ccc3ccccc3c2C1(C)C was tested, and the Potency was “inactive”. With CCC(=O)C1CC(C(C)C)CC=C1C (stereo unspecified) the Potency was “inactive”. In the case of O=[N+]([O-])c1cc(C2CCCCC2)c(O)c([N+](=O)[O-])c1, the Potency is reported as 12.2 µM (active). OC(CCN1CCCC1)(c1ccccc1)C1CCCCC1 (stereo unspecified) was tested, and the Potency was “inactive”. c1cc(N(CC2CO2)CC2CO2)ccc1Cc1ccc(N(CC2CO2)CC2CO2)cc1 (stereo unspecified) was tested, and the Potency was 27.3 µM (active). With C/C=C/C=C/C=O the Potency was “inactive”. In the case of O=C=Nc1cccc(C(F)(F)F)c1, the Potency is reported as “inactive”.
